Laboratory results: the supplement of paper PMC7411054
Where a name gives a salt, the structure may show the parent alone.

Columns and labels:
Experiment in all cases: lowest phenotypically active concentration; higher = less potent
Conditions in all cases: treatment time: 24 h
A549-CANX-COX4 = tested on: A549-CANX-COX4
Summary of the method: (§1)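 Phenotypic activity depended on meeting both a deviation and a reproducibility criterion. The fifteen gene-edited A549, HepG2 and WPMY1 reporter lines were treated at 0.3, 1, 3 or 9 µM for 24 h, four wells each, then imaged live with features normalised to solvent control wells. Deviation required ≥3 of 4 wells past the 95th percentile of control Euclidean distances, and reproducibility a median replicate Pearson correlation above the 95th percentile of non-replicates.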

A549-TUBA1B-RELA = tested on: A549-TUBA1B-RELA
Summary of the method: as §1

HepG2-ACTB-RAB5A = tested on: HepG2-ACTB-RAB5A
Summary of the method: as §1

HepG2-CANX-COX4 = tested on: HepG2-CANX-COX4
Summary of the method: as §1

HepG2-TP53BP1-CLTA = tested on: HepG2-TP53BP1-CLTA
Summary of the method: as §1

WPMY1-ACTB-RAB5A = tested on: WPMY1-ACTB-RAB5A
Summary of the method: as §1

WPMY1-CANX-COX4 = tested on: WPMY1-CANX-COX4
Summary of the method: as §1

WPMY1-GM130-SQSTM1 = tested on: WPMY1-GM130-SQSTM1
Summary of the method: as §1

WPMY1-TP53BP1-CLTA = tested on: WPMY1-TP53BP1-CLTA
Summary of the method: as §1

WPMY1-TUBA1B-RELA = tested on: WPMY1-TUBA1B-RELA
Summary of the method: as §1

Measured: lowest phenotypically active concentration

CC(C)[C@@]1(NC(=O)[C@@H]2C[C@@H]3c4cccc5[nH]cc(c45)C[C@H]3N(C)C2)O[C@@]2(O)[C@@H]3CCCN3C(=O)[C@H](Cc3ccccc3)N2C1=O [Dihydroergocristine mesylate]
9 µM: A549-CANX-COX4 | A549-TUBA1B-RELA | HepG2-CANX-COX4 | HepG2-TP53BP1-CLTA | WPMY1-ACTB-RAB5A | WPMY1-CANX-COX4 | WPMY1-GM130-SQSTM1 | WPMY1-TP53BP1-CLTA | WPMY1-TUBA1B-RELA
3 µM: HepG2-ACTB-RAB5A

CN1C[C@H](C(=O)N[C@]2(C)O[C@@]3(O)[C@@H]4CCCN4C(=O)[C@H](Cc4ccccc4)N3C2=O)C=C2c3cccc4[nH]cc(c34)C[C@H]21 [ergotamine]
3 µM: A549-CANX-COX4 | A549-TUBA1B-RELA | HepG2-CANX-COX4 | HepG2-TP53BP1-CLTA | WPMY1-ACTB-RAB5A | WPMY1-CANX-COX4 | WPMY1-GM130-SQSTM1 | WPMY1-TP53BP1-CLTA | WPMY1-TUBA1B-RELA
9 µM: HepG2-ACTB-RAB5A

COc1ccc2c(c1)/C(=C/c1c[nH]cn1)C(=O)N2
3 µM: WPMY1-ACTB-RAB5A
1 µM: A549-CANX-COX4 | A549-TUBA1B-RELA | HepG2-ACTB-RAB5A | HepG2-CANX-COX4 | HepG2-TP53BP1-CLTA | WPMY1-CANX-COX4 | WPMY1-GM130-SQSTM1 | WPMY1-TP53BP1-CLTA | WPMY1-TUBA1B-RELA

C[C@H]1O[C@@H](O[C@H]2[C@@H](O)C[C@H](O[C@H]3[C@@H](O)C[C@H](O[C@H]4CC[C@@]5(C)[C@H](CC[C@@H]6[C@@H]5CC[C@]5(C)[C@@H](C7=CC(=O)OC7)[C@@H](O)C[C@]65O)C4)O[C@@H]3C)O[C@@H]2C)C[C@H](O)[C@@H]1O [Gitoxin]
≤ 0.3 µM: A549-CANX-COX4 | A549-TUBA1B-RELA | HepG2-ACTB-RAB5A | HepG2-CANX-COX4 | HepG2-TP53BP1-CLTA | WPMY1-ACTB-RAB5A | WPMY1-CANX-COX4 | WPMY1-TP53BP1-CLTA | WPMY1-TUBA1B-RELA
1 µM: WPMY1-GM130-SQSTM1

COC[C@H]1OC(=O)c2coc3c2[C@@]1(C)C1=C(C3=O)[C@@H]2CCC(=O)[C@@]2(C)C[C@H]1OC(C)=O [wortmannin]
9 µM: A549-CANX-COX4
3 µM: A549-TUBA1B-RELA

COC(=O)[C@@]1(O)C[C@H]2O[C@]1(C)n1c3ccccc3c3c4c(c5c6ccccc6n2c5c31)C(=O)NC4
≤ 0.3 µM: A549-CANX-COX4 | A549-TUBA1B-RELA | HepG2-ACTB-RAB5A | HepG2-CANX-COX4 | HepG2-TP53BP1-CLTA | WPMY1-ACTB-RAB5A | WPMY1-CANX-COX4 | WPMY1-GM130-SQSTM1 | WPMY1-TP53BP1-CLTA | WPMY1-TUBA1B-RELA

C[C@]12CC[C@H](O)C[C@H]1CC[C@@H]1[C@@H]2C[C@@H](O)[C@]2(C)[C@@H](C3=CC(=O)OC3)CC[C@]12O [Digoxigenin]
3 µM: HepG2-CANX-COX4 | WPMY1-GM130-SQSTM1
1 µM: A549-CANX-COX4 | HepG2-ACTB-RAB5A | HepG2-TP53BP1-CLTA | WPMY1-ACTB-RAB5A | WPMY1-CANX-COX4 | WPMY1-TP53BP1-CLTA | WPMY1-TUBA1B-RELA
≤ 0.3 µM: A549-TUBA1B-RELA

COc1ccc(C[C@H]2NC[C@H](O)[C@H]2OC(C)=O)cc1 [Anisomycin]
≤ 0.3 µM: A549-CANX-COX4 | A549-TUBA1B-RELA | HepG2-ACTB-RAB5A | HepG2-CANX-COX4 | HepG2-TP53BP1-CLTA | WPMY1-ACTB-RAB5A | WPMY1-CANX-COX4 | WPMY1-GM130-SQSTM1 | WPMY1-TP53BP1-CLTA | WPMY1-TUBA1B-RELA

C[C@@H]1O[C@@H](O[C@H]2C[C@@H](O)[C@]3(CO)[C@H]4[C@H](O)C[C@]5(C)[C@@H](C6=CC(=O)OC6)CC[C@]5(O)[C@@H]4CC[C@]3(O)C2)[C@H](O)[C@H](O)[C@H]1O [Strophantine octahydrate]
1 µM: A549-TUBA1B-RELA
≤ 0.3 µM: A549-CANX-COX4 | HepG2-ACTB-RAB5A | HepG2-CANX-COX4 | HepG2-TP53BP1-CLTA | WPMY1-ACTB-RAB5A | WPMY1-CANX-COX4 | WPMY1-GM130-SQSTM1 | WPMY1-TP53BP1-CLTA | WPMY1-TUBA1B-RELA

N#CC(C#N)=NNc1cccc(Cl)c1
9 µM: A549-CANX-COX4 | A549-TUBA1B-RELA | HepG2-ACTB-RAB5A | HepG2-CANX-COX4 | HepG2-TP53BP1-CLTA | WPMY1-ACTB-RAB5A | WPMY1-CANX-COX4 | WPMY1-GM130-SQSTM1
3 µM: WPMY1-TP53BP1-CLTA | WPMY1-TUBA1B-RELA

COc1ccc(CCN2CCC(Nc3nc4ccccc4n3Cc3ccc(F)cc3)CC2)cc1 [astemizole]
3 µM: HepG2-ACTB-RAB5A | HepG2-CANX-COX4 | HepG2-TP53BP1-CLTA | WPMY1-ACTB-RAB5A | WPMY1-CANX-COX4 | WPMY1-GM130-SQSTM1 | WPMY1-TUBA1B-RELA
1 µM: A549-TUBA1B-RELA
9 µM: A549-CANX-COX4 | WPMY1-TP53BP1-CLTA
